Assay outcomes: PubChem BioAssay, National Center for Advancing Translational Sciences (NCATS)
Pol iota inh: DNA polymerase iota (human) inhibition | Pol iota fluorescent replication assay, 10 min | 390,000 compounds, 1% hits | Q9UNA4 | AID 588590 | Potency, µM (series often up to 115 µM), inactives show at the highest dose activity, negative = inhibition, actives largely listed as inhibitors; further: potency means the concentration at half of the fitted maximal effect
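Pol iota at 10 nM preincubated 15 min with compounds at room temperature; reaction started with fluorescent substrate, 50 nM final. Fluorescence read kinetically at 0 and 10 min; buffer-only wells as negative control.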
Pol eta inh: DNA polymerase eta (human) inhibition; recombinant Pol eta, fluorescent DNA replication assay; 390,000 compounds, 1.2% hits; Potency, µM (highest dose often 114 µM), for inactives: top-dose activity change, negative = inhibition, most hits filed as inhibitors; Q9Y253; further: potency means the concentration at half of the fitted maximal effect; on the % scale 0 is the no-effect control and ±100 the full control effect
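Pol eta (10 nM) was preincubated with compounds for 15 min at room temperature, after which fluorescent replication substrate (50 nM final) was added to start the reaction. Fluorescence was read kinetically at 0 and 10 min.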
Pol beta inh-1: inhibitors of human DNA polymerase beta | P06746 | Potency, µM (series often up to 114 µM), for inactives: at the highest dose activity change, negative = inhibition, usual class: inhibitors | Pol beta primer extension/strand displacement, fluorescence kinetic | 340,000 compounds, 1.3% hits; further: potency means the concentration at half of the fitted maximal effect; on the % scale 0 is the no-effect control and ±100 the full control effect
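Pol beta (10 nM) was preincubated with compound for 15 min at room temperature. The reaction was then started with 50 nM substrate and read immediately and after a further 10 min at room temperature.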
Pol kappa inh: blocks human DNA polymerase kappa activity. purified Pol kappa, fluorescent DNA synthesis assay, 10 min. Potency, µM (top dose mostly 107 µM), without a hit: top-dose activity, negative = inhibition, most hits filed as inhibitors. Q9UBT6. 400,000 compounds, 0.53% hits; further: potency means the concentration at half of the fitted maximal effect; on the % scale 0 is the no-effect control and ±100 the full control effect
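Kinetic fluorescence screen: compound preincubated 15 min RT with 10 nM enzyme; 50 nM substrate (final) initiates; reads at 0/10 min.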
WRN helicase inh: WRN helicase (human) inhibition; AID 651768; WRN helicase unwinding, fluorescent forked duplex, kinetic; Potency, µM (series often up to 114 µM), for the others: at the highest dose activity change, negative = inhibition, most hits filed as inhibitors; 360,000 compounds, 0.46% hits; further: potency means the concentration at half of the fitted maximal effect; on the % scale 0 is the no-effect control and ±100 the full control effect; nearly all actives have a fitted effect of over 55% in size
Target sequence (Q14191 whole entry, looked up): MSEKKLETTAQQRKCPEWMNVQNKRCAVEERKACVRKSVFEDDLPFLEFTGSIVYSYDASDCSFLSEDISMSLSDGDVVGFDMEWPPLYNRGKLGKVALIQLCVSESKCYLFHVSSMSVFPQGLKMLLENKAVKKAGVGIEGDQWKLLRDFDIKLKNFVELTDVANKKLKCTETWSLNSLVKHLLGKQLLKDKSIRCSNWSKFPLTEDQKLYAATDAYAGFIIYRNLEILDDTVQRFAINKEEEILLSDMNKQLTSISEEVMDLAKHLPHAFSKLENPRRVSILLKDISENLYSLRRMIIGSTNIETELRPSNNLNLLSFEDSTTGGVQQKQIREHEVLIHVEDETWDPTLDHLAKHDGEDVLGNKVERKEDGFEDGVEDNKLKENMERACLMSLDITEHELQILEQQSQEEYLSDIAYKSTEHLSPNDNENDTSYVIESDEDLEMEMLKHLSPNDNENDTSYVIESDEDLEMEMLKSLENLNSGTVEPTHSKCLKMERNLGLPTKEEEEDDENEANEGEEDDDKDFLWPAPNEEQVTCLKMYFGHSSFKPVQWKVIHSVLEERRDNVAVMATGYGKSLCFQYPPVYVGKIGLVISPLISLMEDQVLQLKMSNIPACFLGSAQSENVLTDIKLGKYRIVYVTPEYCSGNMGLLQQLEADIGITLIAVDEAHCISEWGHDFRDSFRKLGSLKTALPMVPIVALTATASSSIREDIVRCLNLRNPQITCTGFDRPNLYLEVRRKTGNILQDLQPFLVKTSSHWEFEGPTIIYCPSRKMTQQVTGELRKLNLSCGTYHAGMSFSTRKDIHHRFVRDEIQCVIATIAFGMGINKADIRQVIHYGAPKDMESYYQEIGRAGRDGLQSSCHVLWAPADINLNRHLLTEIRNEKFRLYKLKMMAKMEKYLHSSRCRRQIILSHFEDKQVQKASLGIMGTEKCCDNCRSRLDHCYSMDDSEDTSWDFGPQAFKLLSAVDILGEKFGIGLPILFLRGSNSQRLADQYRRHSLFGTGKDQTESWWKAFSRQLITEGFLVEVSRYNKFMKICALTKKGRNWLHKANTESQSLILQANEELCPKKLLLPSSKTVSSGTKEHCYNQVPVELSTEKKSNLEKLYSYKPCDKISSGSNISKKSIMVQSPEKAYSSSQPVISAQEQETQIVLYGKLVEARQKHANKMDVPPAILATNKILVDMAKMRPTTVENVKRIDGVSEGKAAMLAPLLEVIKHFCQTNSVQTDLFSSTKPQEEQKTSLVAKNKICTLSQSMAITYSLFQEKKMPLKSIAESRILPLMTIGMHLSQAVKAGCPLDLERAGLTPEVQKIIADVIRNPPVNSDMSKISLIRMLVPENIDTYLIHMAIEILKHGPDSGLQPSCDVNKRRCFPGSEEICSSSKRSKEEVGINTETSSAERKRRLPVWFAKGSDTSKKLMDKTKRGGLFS
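WRN at 20 nM final was preincubated with compound for 15 min at room temperature; reaction started with 100 nM forked duplex oligonucleotide carrying fluorophore and quencher plus 2 mM ATP (final). Unwinding followed kinetically by red fluorescence (ex 525/em 598 nm).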
FEN1 inhibitor: human FEN1 inhibition | P39748 | Recombinant FEN1 flap cleavage, fluorescence, 15 min | Potency, µM (doses to about 114 µM), for inactives: at the highest dose activity change, negative = inhibition, usual class: inhibitors | 390,000 compounds, 0.35% hits | AID 588795; further: potency means the concentration at half of the fitted maximal effect; on the % scale 0 is the no-effect control and ±100 the full control effect; nearly all actives have a fitted effect of over 65% in size
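Compounds are tested as a concentration series against 10 nM FEN1; after a 15 min room-temperature preincubation, 50 nM substrate starts cleavage, with plate reads at 0 and 15 min. Normalized responses are fitted by a Hill equation.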
Pol beta inh-2: Validate hits inhibiting human DNA polymerase beta | shares compounds with Pol beta inh-1 | Pol beta primer extension/strand displacement, fluorescence kinetic | Potency, µM, hits mostly inhibitors | 250 compounds, 87% hits; calls by dose curve; further: potency means the concentration at half of the fitted maximal effect
Klenow inh: Klenow polymerase inhibition, pol beta selectivity check | shares compounds with Pol beta inh-1 | Klenow exo- polymerase counter-screen, fluorescent DNA substrate | activity change, negative = inhibition, % at 57.1 µM | 250 tested, under 10 active | AID 540300
HIV RT inh: inhibits HIV-1 reverse transcriptase in counter-screen; activity % (negative = inhibition, positive = activation), % at 57.1 µM; HIV-1 RT polymerase activity, counter-screen; 250 tested, under 10 active; AID 540301; shares compounds with Pol beta inh-1
POLB valid: validation of human DNA polymerase beta inhibitors; shares compounds with Pol beta inh-1; radiolabeled primer extension gel assay, phosphorimager; inhibition, % at 10 µM; 110 compounds, 91% hits; AID 540325;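 active means inhibition at 10 µM of 30% or more; inconclusive means no clear call, values can overlap the other calls; inactive means inhibition at 10 µM under 30%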
An asterisk follows results filed as active; [ ] = remark or other dose. A selection: hits, their analogues and other compounds. The true share with any hit is near 2.4%. Unless noted, the call rests on the fitted dose curve; in most records, active means well fitted curve in the direction sought with a large enough effect; inconclusive means small, poorly fitted or top-dose-only effect, or another doubt; inactive means no such curve, though single readings can be large; an effect the other way counts as inactive or inconclusive.

For O=C(Nc1sc2c(c1C(=O)NCc1ccco1)CCCC2)c1ccc2c(c1)OCO2 the results were Pol iota inh inconclusive, Pol eta inh -10.8%, Pol beta inh-1 12.6µM*, Pol kappa inh -29.4%, WRN helicase inh -14.6%, FEN1 inhibitor -12.1%, Pol beta inh-2 inconclusive, Klenow inh -25.8 and HIV RT inh 31.2.
Screening COc1ccc(NS(=O)(=O)c2ccc(O)c(NC(=O)c3ccc(S(=O)(=O)N4CCCCCC4)cc3)c2)cc1 returned Pol iota inh inconclusive, Pol eta inh inconclusive, Pol beta inh-1 12.6µM*, Pol kappa inh 0.0%, WRN helicase inh -10.1%[11.6 µM], FEN1 inhibitor -12.9%, Pol beta inh-2 35.5*, Klenow inh -31.1 and HIV RT inh -7.3.
Screening O=C(CS(=O)(=O)c1cccc2nsnc12)NCc1ccccc1Cl returned Pol iota inh 24.1%, Pol eta inh -8.2%, Pol beta inh-1 6.8%, Pol kappa inh -3.2%[60.1 µM] and FEN1 inhibitor 11.1%.
For Cc1nn(-c2ccccc2)c2nc(C3CC3)cc(C(=O)Nc3cccc(F)c3)c12 the results were Pol iota inh -16.6%, Pol eta inh -23.2%, Pol beta inh-1 0.6%, Pol kappa inh 1.2% and FEN1 inhibitor 2.8%.
O=C(Cc1cccs1)N1CCN(c2ccc([N+](=O)[O-])cc2)CC1 was read as Pol iota inh inconclusive, Pol eta inh 79.4µM*, Pol beta inh-1 20µM*, Pol kappa inh inconclusive, WRN helicase inh -14.0%, FEN1 inhibitor -4.4%, Pol beta inh-2 inconclusive, Klenow inh -35.2, HIV RT inh 60.0 and POLB valid 65.3*.
`CCCN1CNc2c(c(=O)[nH]c(=S)n2CCc2cc(C)ccc2C)C1` gave Pol iota inh 37.5%, Pol kappa inh -0.2% and FEN1 inhibitor -5.8%.
Screening Cc1ccc(NC(=O)c2cc(S(=O)(=O)N3CCC4(CC3)OCCO4)ccc2F)cc1Cl returned Pol iota inh -18.4%, Pol eta inh -5.6%, Pol beta inh-1 -1.3%, Pol kappa inh -19.6%[60.1 µM] and FEN1 inhibitor -17.8%.
Screening Cc1ccc(S(=O)(=O)N2CCN(c3cc(-c4cccs4)nc4ccccc34)CC2)cc1 returned Pol iota inh 1.3%, Pol kappa inh -21.6% and FEN1 inhibitor 0.7%.
CCOc1ccccc1NC(=O)N1CCc2c(sc(C)c2CC)C1c1ccccc1 (centres undefined) was read as Pol iota inh 12.0%, Pol eta inh -17.0%, Pol beta inh-1 18.6%, Pol kappa inh -5.6%[60.1 µM] and FEN1 inhibitor -13.5%.
COc1ccc(S(=O)(=O)NCc2cccn2Cc2cc(C)ccc2C)cc1OC was read as Pol iota inh -10.2%, Pol eta inh -21.0%, Pol beta inh-1 0.2%, Pol kappa inh -4.3%[60.1 µM] and FEN1 inhibitor 0.9%.
NC(=O)c1c(NC(=O)CSc2nnc(-c3ccco3)n2-c2ccccc2)sc2c1CCC2 was read as Pol iota inh inconclusive, Pol eta inh 10µM*, Pol beta inh-1 4.47µM*, Pol kappa inh inconclusive, WRN helicase inh -31.5%, FEN1 inhibitor inconclusive, Pol beta inh-2 12.6*, Klenow inh -16.4 and HIV RT inh 14.1.
Screening CCSc1nnc(NC(=O)C2Cc3ccccc3CN2S(=O)(=O)CC)s1 (centres undefined) returned Pol iota inh inconclusive, Pol eta inh 56.2µM*, Pol beta inh-1 17.8µM*, Pol kappa inh -40.6%, WRN helicase inh -17.9%[57.1 µM], FEN1 inhibitor 1.1%, Pol beta inh-2 28.2*, Klenow inh -3.9, HIV RT inh 10.0 and POLB valid 99.5*.
Screening Cc1cc(C)c2cc(C#N)c(SCC(=O)NCc3ccco3)nc2c1 returned Pol iota inh inconclusive, Pol eta inh inconclusive, Pol beta inh-1 20µM*, Pol kappa inh -7.6%, WRN helicase inh -29.1%, FEN1 inhibitor -1.0%, Pol beta inh-2 28.2*, Klenow inh -3.5, HIV RT inh 4.9 and POLB valid 85.6*.
`COc1ccc(NC(=O)c2c(C)oc3ccc(O)c(CN4CCN(C)CC4)c23)cc1Cl` gave Pol iota inh 17.8%, Pol eta inh -18.7%, Pol beta inh-1 3.0%, Pol kappa inh 0.0% and FEN1 inhibitor -6.4%.
`O=C(Cc1cccs1)N/N=C/c1ccco1` gave Pol iota inh -5.4%, Pol eta inh inconclusive, Pol beta inh-1 -25.0%, Pol kappa inh -19.7%, WRN helicase inh -3.5% and FEN1 inhibitor 3.0%.
Cc1nn(-c2cccc(Cl)c2)c2nc(-c3ccco3)cc(C(=O)O)c12 was read as Pol iota inh inconclusive, Pol eta inh 17.8µM*, Pol beta inh-1 14.1µM*, Pol kappa inh -20.2%, WRN helicase inh inconclusive, FEN1 inhibitor -0.3%, Pol beta inh-2 inconclusive, Klenow inh -15.9 and HIV RT inh -10.2.
For CC1(OC(=O)c2cccs2)C(=O)C=C2C=C3CCCN3C=C2C1=O (centres undefined) the results were Pol iota inh 4.47µM*, Pol eta inh 22.4µM*, Pol beta inh-1 14.1µM*, Pol kappa inh 11.2µM*, WRN helicase inh inconclusive, FEN1 inhibitor inconclusive, Pol beta inh-2 28.2*, Klenow inh 8.9 and HIV RT inh 20.8.
C=C1NC(=O)c2cc(CN(C)c3ccc(C(=O)N[C@@H](CCC(=O)O)C(=O)O)s3)ccc2N1 was read as Pol kappa inh -1.0%[60.1 µM].
